# The source made the active and inactive calls.
# Assay: HepG2 liver cancer cell viability effects, profiling panel, resazurin fluorescence, 24 h, PK04 Diversity Set (AID 1172); also: test concentration not given here
# Conditions: higher = more signal
row,SMILES,z-score
1,C=CC[C@@H]1C=C[C@H](Oc2ccc(C)cc2)[C@@H](COC(=O)NCc2cccc3ccccc23)O1,1.08
2,CCOC(=O)[C@H](CC(C)C)NC(=O)CCC1CC(OC(=O)NCc2ccc3c(c2)OCO3)CC2(CCCC(COC(=O)NCCC(C)C)O2)O1 (some centres not stated),0.54
3,CCOC(=O)CCN1C(=O)[C@H]2[C@H]3[C@H](O)[C@H](O)CC(=NO[C@@H]4O[C@H](CO)[C@@H](O)[C@H](O)[C@H]4O)[C@@H]3CC[C@H]2C1=O,-0.901
4,COC(=O)[C@H](C)NC(=O)CCC1CC(OC(=O)NCc2ccc3c(c2)OCO3)CC2(CCCC(COC(=O)NCCCN3CCCC3=O)O2)O1 (some centres not stated),0.161
5,Cc1ccc(S(=O)(=O)N[C@@H]2COC(=O)CC=C[C@@H](C)[C@H](NS(=O)(=O)c3ccc(C)cc3)COC(=O)[C@H](C)NC(=O)CC=C[C@H]2C)cc1,-0.286
6,CCOC(=O)[C@H](CC(C)C)NC(=O)CCC1CC(OC(=O)NCc2ccc3c(c2)OCO3)CC2(CCCC(COC(=O)NCCOC)O2)O1 (some centres not stated),1.22

# Assay: basal S. cerevisiae growth modulation, no modifier, primary screen, OD600, strain BY4716, 24 h, basal condition (AID 1173)
# Conditions: OD600, 24 h, higher = more signal, called active from +8 up or from −8 down
row,SMILES,z-score
1,COc1ccc(COC(=O)NN=C2C[C@@H](O)[C@@H](O)[C@@H]3[C@@H]4C(=O)N(Cc5ccccc5)C(=O)[C@@H]4CC[C@@H]23)cc1,0.18 (inactive)
2,O=C1C=C[C@@H](O)[C@@H]2[C@@H]3C(=O)N(Cc4ccccc4)C(=O)[C@@H]3CC[C@@H]12,-0.459 (inactive)
3,CCCC[C@H]1CN2[C@@H](CC[C@@H](C)[C@@H]2c2ccc(Br)cc2)C(=O)O1,-2.36 (inactive)
4,COc1ccc(O[C@H]2C=C[C@@H](C#Cc3ccccc3)O[C@@H]2CO)cc1,-10.4 (active)
5,O=C(NCCC[N+]1=CC=NC1c1ccccc1)N1CCCc2nc(-c3ccc(Br)cc3)ccc21 (configuration not stated),-2.72 (inactive)
6,C[C@H]1CC[C@@H](C(=O)O)N[C@@H]1c1ccc(C#Cc2ccccc2)cc1,-19.1 (active)
7,CC(C)CN1CCc2nc(-c3ccccc3)c3c(c2C1)CO[C@@H](C)C3,-1.33 (inactive)
8,COc1ccc(COC(=O)NN=C2C[C@@H](O)[C@@H](O)[C@@H]3[C@@H]4C(=O)N(Cc5ccc6c(c5)OCO6)C(=O)[C@@H]4CC[C@H]23)cc1,0.321 (inactive)
9,COC(=O)C(C(=O)OC)C1CCCC(=O)C1 (configuration not stated),-0.272 (inactive)
10,CC(C)[C@@H](OCc1ccccc1)[C@H](C)C=NOC[C@@H](O)[C@H]1O[C@@H]2OC(C)(C)O[C@@H]2[C@H]1O,-0.848 (inactive)
11,CCc1cc2c(nc1CC)CCN(CCC(C)=NO[C@@H]1O[C@H](COC(C)=O)[C@@H](OC(C)=O)[C@H](OC(C)=O)[C@H]1OC(C)=O)C2,-0.334 (inactive)
12,COC(=O)[C@H](C)NC(=O)CCC1CC(OC(=O)NCCc2ccc(F)cc2)CC2(CCCC(COC(=O)NCCc3ccccc3OC)O2)O1 (some centres not stated),0.292 (inactive)
13,CCOC(=O)[C@H](CC(C)C)NC(=O)CCC1CC(OC(=O)NCc2ccc3c(c2)OCO3)CC2(CCCC(COC(=O)NCCc3ccc(Cl)cc3)O2)O1 (some centres not stated),-0.723 (inactive)
14,CC(CCN1CCc2nc(-c3ccccc3)c(-c3ccccc3)cc2C1)=NOC(C)CN1CCCc2nc(C)c(C)cc21 (configuration not stated),-3.98 (inactive)
15,O=C1[C@H]2[C@H]3[C@H](O)[C@H](O)CC(=NO[C@@H]4O[C@H](CO)[C@@H](O)[C@H](O)[C@H]4O)[C@@H]3CC[C@H]2C(=O)N1C[C@@H]1CCCO1,-2.29 (inactive)
16,COc1ccc(O[C@H]2C=C[C@@H](c3ccccc3)O[C@@H]2COC(=O)CCC(C)=NOC[C@@H](O)COCc2ccco2)cc1,-1.06 (inactive)
17,CC(C)=CCCC(C)=CCON=C1C[C@@H](O)[C@@H](O)[C@@H]2[C@@H]3C(=O)N(c4cccc(Oc5ccccc5)c4)C(=O)[C@@H]3CC[C@H]12,0.681 (inactive)
18,CO[C@@H]1C=CCC(=O)N[C@@H](C)C(=O)OC[C@@H](NS(=O)(=O)c2ccc(C)cc2)[C@H](C)C=CCC(=O)OC[C@H]1C,-0.872 (inactive)

row,SMILES,z-score
1,COc1ccc(COC(=O)NN=C2C[C@@H](O)[C@@H](O)[C@@H]3[C@@H]4C(=O)N(c5cccc(Oc6ccccc6)c5)C(=O)[C@@H]4CC[C@H]23)cc1,-1.08 (inactive)
2,CCOC(=O)CCN1C(=O)[C@H]2[C@H]3[C@H](O)[C@H](O)CC(=NNC(=O)OCc4ccccc4)[C@H]3CC[C@H]2C1=O,-0.712 (inactive)
3,CO[C@@H](C(C)C)[C@@H](C)C1OC(=O)CC1O (some centres not stated),-0.139 (inactive)
4,CCN1C(=O)[C@H]2[C@H]3[C@H](O)[C@H](O)CC(=NO[C@H](C)c4cn([C@@H]5COC[C@H]5O)nn4)[C@@H]3CC[C@H]2C1=O,1.15 (inactive)
5,CCOC(=O)[C@H](CC(C)C)NC(=O)CCC1CC(OC(=O)NCCc2ccc(F)cc2)CC2(CCCC(COC(=O)NCc3cccc(C(F)(F)F)c3)O2)O1 (some centres not stated),0.924 (inactive)
6,O=C1CCCC=C1C(O)C1CCCCC1 (configuration not stated),-0.143 (inactive)
7,COc1ccc(COC(=O)NN=C2C[C@@H](O)[C@@H](O)[C@@H]3[C@@H]4C(=O)N(C5CCCCC5)C(=O)[C@@H]4CC[C@@H]23)cc1,-1.29 (inactive)
8,O=C1C2=CC[C@H]3C(=O)N(C4CCCCC4)C(=O)[C@H]3[C@H]2[C@H](O)[C@@H]2O[C@H]12,-5.74 (inactive)
9,O=C1C[C@@H](O)[C@@H](O)[C@@H]2[C@@H]3C(=O)N(C4CCCCC4)C(=O)[C@@H]3CC[C@@H]12,0.133 (inactive)
10,C=CC[C@@H]1C=C[C@H](ON=CC[C@@H]2C=C[C@H](OC(C)=O)[C@@H](COC(C)=O)O2)[C@@H](CO)O1,0.365 (inactive)
11,CC(CCC(=O)OC[C@H]1O[C@H](C#Cc2ccccc2)C=C[C@@H]1Oc1ccc(C)cc1)=NO[C@H](C)c1cn([C@@H]2COC[C@H]2O)nn1,-0.174 (inactive)
12,COC(=O)[C@@H]1CC[C@H](C)[C@@H](c2ccc(C)cc2)N1C(=O)c1ccc(C=NOC[C@@H](O)[C@H]2O[C@@H]3OC(C)(C)O[C@@H]3[C@H]2O)cc1,-0.318 (inactive)
13,C=CC[C@@H]1C=C[C@H](Oc2ccc(C)cc2)[C@@H](COC(=O)NCc2cccc3ccccc23)O1,-0.469 (inactive)
14,CCOC(=O)[C@H](CC(C)C)NC(=O)CCC1CC(OC(=O)NCc2ccc3c(c2)OCO3)CC2(CCCC(COC(=O)NCCC(C)C)O2)O1 (some centres not stated),-0.214 (inactive)
15,CCOC(=O)CCN1C(=O)[C@H]2[C@H]3[C@H](O)[C@H](O)CC(=NO[C@@H]4O[C@H](CO)[C@@H](O)[C@H](O)[C@H]4O)[C@@H]3CC[C@H]2C1=O,-1.4 (inactive)
16,COC(=O)[C@H](C)NC(=O)CCC1CC(OC(=O)NCc2ccc3c(c2)OCO3)CC2(CCCC(COC(=O)NCCCN3CCCC3=O)O2)O1 (some centres not stated),0.58 (inactive)
17,Cc1ccc(S(=O)(=O)N[C@@H]2COC(=O)CC=C[C@@H](C)[C@H](NS(=O)(=O)c3ccc(C)cc3)COC(=O)[C@H](C)NC(=O)CC=C[C@H]2C)cc1,-0.547 (inactive)
18,CCOC(=O)[C@H](CC(C)C)NC(=O)CCC1CC(OC(=O)NCc2ccc3c(c2)OCO3)CC2(CCCC(COC(=O)NCCOC)O2)O1 (some centres not stated),-0.383 (inactive)
